Hits are enriched below; roughly 28% of the tested compounds scored in any of these assays.
D1 mod: D1 CRE-luciferase signal change, two-sided – cell-based, HEK293 D1, dopamine EC30, D1 allosteric modulator project, primary screen; D(1A) dopamine receptor (Homo sapiens), P21728; dopamine EC30 potentiation; actives deviate in either direction; B-score at 10 µM; 58,000 compounds, 5.9% hits; AID 641, 2007;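 active means luminescence count or its row- and column-corrected plate score outside the 99.7% band of the plate's sample wells, on either side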
Target sequence (P21728 whole entry, looked up): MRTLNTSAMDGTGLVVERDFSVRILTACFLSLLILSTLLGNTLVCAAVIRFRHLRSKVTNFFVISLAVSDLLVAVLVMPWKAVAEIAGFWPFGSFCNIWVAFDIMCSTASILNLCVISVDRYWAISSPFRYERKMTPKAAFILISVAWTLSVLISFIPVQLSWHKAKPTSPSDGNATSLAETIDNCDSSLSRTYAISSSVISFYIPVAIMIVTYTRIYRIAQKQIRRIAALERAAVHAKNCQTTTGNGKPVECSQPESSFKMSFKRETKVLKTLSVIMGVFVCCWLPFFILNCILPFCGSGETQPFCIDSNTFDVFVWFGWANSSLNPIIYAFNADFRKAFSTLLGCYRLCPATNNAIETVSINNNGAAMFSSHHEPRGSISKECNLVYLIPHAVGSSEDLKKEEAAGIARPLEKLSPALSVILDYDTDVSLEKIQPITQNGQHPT
CYP2C9 activ: human CYP2C9 activators, primary screen, biochemical, luminescence. activation factor at 5 µM. Cytochrome P450 2C9 (Homo sapiens), P11712. recombinant CYP2C9, luciferin-H conversion; hits give high values; factor 1 = untreated enzyme, 0 = blocked. AID 1024, 2008. 96,000 compounds, 1.4% hits;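 active means activation factor of 2 or more for CYP2C9 at a 5 µM dose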;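 further: 0 = sulfaphenazole-blocked wells and 1 = vehicle-only wells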
CYP2C19 inh: blockers of cytochrome P450 2C19 activity – biochemical, luminescence, ADME assay, primary screen; P33261; 96,000 compounds, 21% hits; inhibition, % at 5 µM; CYP2C19 Supersomes, luciferin-H EGE luminescence, 30 min;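 active means CYP2C19 inhibition above a set limit at 5 µM in the primary screen, cut at about 50% in these data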;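 further: plate controls were negative control wells for no effect and 2.5 mM tranylcypromine positive control for full effect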
hDAT+cocaine: changed hDAT dopamine uptake under cocaine IC80, either direction, primary screen, cocaine antagonist project, cell-based, LLC-PK1 hDAT, [14C]-dopamine uptake, MLSMR; B-score at 10 µM; Sodium-dependent dopamine transporter (Homo sapiens), Q01959; AID 449768, 2010; LLC-PK1 hDAT cells, [14C]-dopamine uptake with cocaine IC80; actives deviate in either direction; 110,000 compounds, 1.3% hits;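 active means Z score or B-score, a plate-position-corrected score, falls beyond the plate's 99.7% confidence bounds, in either direction; inactive means both scores lie inside the 99.7% bounds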;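 further: scored against the spread of the other compound wells on the same plate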
CYP2C19 activ: human CYP2C19 activators, primary screen, biochemical, luminescence; activation factor at 5 µM; recombinant CYP2C19, luciferin-H EGE luminescence; hits give high values; 0 = fully inhibited enzyme, 1 = untreated enzyme; 96,000 tested, under 10 active;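 active means activation factor of at least 2 at 5 µM in the primary screen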;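 further: 0 = wells with 2.5 mM tranylcypromine and 1 = vehicle-only wells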
CYP2C9 inhib: blockers of cytochrome P450 2C9 activity – biochemical, luminescence, ADME assay, primary screen. 96,000 compounds, 20% hits. CYP2C9 Supersomes, luciferin-H conversion. AID 777, 2007. P11712. inhibition, % at 5 µM;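 active means blocking of liver enzyme CYP2C9 beyond about 50% at 5 µM, limit read from the data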
The depositor's hits bear a star; / = no result given.

SMILES	D1 mod	CYP2C9 activ	CYP2C19 inh	hDAT+cocaine	CYP2C19 activ	CYP2C9 inhib
CCOC(=O)N1CCC(N2C(=O)c3ccc(C(=O)NCc4ccco4)cc3C2=O)CC1	-0.0074	0.7	16	0.1	0.8	29
CC1=Nc2ccccc2/C1=C\c1nc(-c2ccccc2)oc1O	/	0.1	42	-0.98	0.6	95*
Cc1cc(NC(=O)CSc2nc(C3CC3)nc3sc(C)c(C)c23)no1	/	0.4	41	-0.28	0.6	63*
C=CCc1cccc(/C=N/n2cnnc2)c1O	/	0.7	66*	1.8	0.3	30
O=C(c1cnn(-c2ccccc2)c1-n1cccc1)N1CCN(C2CCCCC2)CC1	/	/	/	0.13	/	/
COc1ccc(CCNC(=O)CN2CCN(c3cccc(C(F)(F)F)c3)CC2)cc1	/	0.2	76*	2.1	0.2	76*
c1ccc(CCNc2ncnc3c2cnn3-c2ccccc2)cc1	-1.4	/	/	0.0019	/	/
O=C(Nc1cccc(-c2cn3ccccc3n2)c1)C1CC1	/	0.9	7	-0.75	0.9	15
COC(=O)CCCC1=CC2=C(c3ccccc3)C(=O)C(C)(OC(=O)C3CCCC3)C(=O)C2=CN1Cc1ccc(OC)cc1 (stereo not drawn)	/	/	/	-0.57	/	/
Cc1cccc(N2CCN(C(=O)c3c(C)nn(Cc4ccccc4Cl)c3C)CC2)c1C	/	0.7	2	-0.22	1	34
O=C(CN(c1ccc2c(c1)OCCO2)S(=O)(=O)c1ccccc1)NCC1CCCO1 (stereo not drawn)	0.048	0.2	35	0.63	0.6	77*
COc1ccccc1CNC(=O)c1nnc(Cc2ccc(Cl)cc2)o1	0.39	/	/	/	/	/
CN(C)c1ccc(/C=C/c2ccncc2)cc1	-0.16	0.2	98*	0.37	0	78*
CC(C)C(=O)Nc1ncc2c(n1)CC(c1cccs1)CC2=O (stereo not drawn)	/	/	/	-0.63	/	/
Cc1cc2oc(=O)c3c(c2cc1OC(=O)c1ccco1)CCCC3	-0.79	1.2	1	-0.91	1	-21
COc1ccc(N/N=C(/C#N)S(=O)(=O)c2nsc(C)c2C#N)cc1	/	0.2	9	-0.45	0.9	82*
O=C1NC2(CCCCC2)N=C1c1ccc(Br)cc1	/	0.8	57*	-0.028	0.4	20
CCN(CC)c1ccc(NC(=O)/C=C/c2cc(Br)ccc2OC)cc1	/	2.2*	30	/	0.7	-120
CCn1c(SCC(=O)Nc2nc(-c3ccccc3)cs2)nnc1-c1ccccc1O	-1.4	0	89*	-0.011	0.1	95*
CC(=O)C1=C(O)C(=O)N(c2ccc(S(N)(=O)=O)cc2)C1c1ccc([N+](=O)[O-])cc1 (stereo not drawn)	/	0.1	18	-0.33	0.8	90*
CS(=O)(=O)N(CC(=O)NCc1ccc2c(c1)OCO2)c1ccc(Cl)cc1	-0.34	0.9	41	/	0.6	12
Cc1ccc(CN2C(=O)CCC2C(=O)NCCN(CC(C)C)CC(C)C)cc1 (stereo not drawn)	-0.5	0.7	8	-0.011	0.9	27
COc1cc(OC)c(-c2nc3cnccc3n2C)cc1OC	1.4	0.6	75*	-0.17	0.2	35
Cc1cccc(-c2nsc(SCC(=O)Nc3nccs3)n2)c1	0.097	0.5	36	1.1	0.6	48
Cc1ccc(C(=O)CCNc2ccc(F)c(Cl)c2)o1	0.72	0.9	66*	-0.71	0.3	12
SMILES	D1 mod	CYP2C9 activ	CYP2C19 inh	hDAT+cocaine	CYP2C19 activ	CYP2C9 inhib
O=C(CN(Cc1ccc2c(c1)OCO2)C(=O)CNC(=O)c1ccco1)NC1CCCCC1	/	0.2	61*	-0.0087	0.4	83*
CC(C)(C)NC(=O)CSc1nc(-c2ccccc2)c(-c2ccccc2)[nH]1	/	0.9	11	0.24	0.9	12
CC(C)Oc1ccc(CNC(=O)CC(c2ccccc2)c2cc(Cl)ccc2O)cc1 (stereo not drawn)	/	0	87*	-0.052	0.1	96*
CCOC(=O)c1c(C)n(C)c2ccc(OCC(O)CN3C(=O)c4ccccc4S3(=O)=O)cc12 (stereo not drawn)	-0.032	0.3	43	0.54	0.6	73*
O=C(NCc1nc(-c2ccccc2)no1)c1cccs1	-0.31	0.7	56*	0.65	0.4	33
Cc1cc(C(=O)CSc2nnc(-c3cccnc3)n2-c2ccccc2F)c(C)n1CC1CCCO1 (stereo not drawn)	/	0.3	78*	1.2	0.2	65*
Cc1ccccc1NC(=O)CSc1nc(Nc2ccccc2)nc(N2CCOCC2)n1	2.2	0.4	49	0.63	0.5	62*
Cc1ccc(NC(=O)CSCC#N)cc1	/	0.8	9	1.1	0.9	22
CCCCOc1ccc(/C(O)=C2/C(=O)C(=O)N(CCCOC)C2c2ccncc2)cc1C (stereo not drawn)	-0.013	0.9	-1	0.3	1	14
O=C(NCc1ccc2c(c1)OCO2)c1cc2ccccc2o1	/	0.1	30	0.74	0.7	89*
O=C(CCSc1nc(-c2ccco2)cc(C(F)(F)F)n1)NCC1CCCO1 (stereo not drawn)	0.85	1.4	67*	1	0.3	-39
CC(Oc1ccc(F)cc1)C(=O)Nc1sc2c(c1C(=O)NCc1cccnc1)CCCC2 (stereo not drawn)	/	0.1	78*	2	0.2	94*
COc1ccc(NC(=O)NS(=O)(=O)c2ccc(C)cc2)c(OC)c1	-0.22	0.1	27	-0.18	0.7	92*
COC(=O)c1ccccc1NC(=O)C12CCC(C)(C(=O)O1)C2(C)C (stereo not drawn)	/	0.9	57*	-0.95	0.4	10
Cc1nn(C)c(C(=O)Nc2ccn(Cc3ccccc3F)n2)c1[N+](=O)[O-]	/	0.8	18	0.058	0.8	17
COc1ccc(C2NC(c3ccc(OC)c(OC)c3OC)C(C)C(=O)C2C)c(OC)c1OC (stereo not drawn)	-0.89	/	/	-0.43	/	/
CCCC(=O)Oc1ccccc1C1SCc2cc(C)c(C)cc2CS1	/	0.9	-4	/	1	10
CC(C)NS(=O)(=O)c1ccc(OCC(=O)Nc2ccccc2F)cc1	0.22	0.7	15	-0.14	0.8	34
c1cncc(-c2nc(-c3ccc4c(c3)OCO4)cs2)c1	0.16	0.6	69*	-0.33	0.3	37
CC(C)OC(=O)c1nnn(-c2nonc2N)c1CN1CCCCCC1	-0.49	0.9	5	-0.62	0.9	15
O=C(NC1CCCC1)C(c1ccccc1)N(Cc1ccc2c(c1)OCO2)C(=O)Cc1cccs1 (stereo not drawn)	/	/	/	1.4	/	/
Cc1ccc(C(=O)C(C)OC(=O)C2CC(=O)N(C3CCCCC3)C2)cc1 (stereo not drawn)	/	0.9	0	0.36	1	13
CCS(=O)(=O)N1CCN(S(=O)(=O)c2ccc(F)cc2)CC1	-0.52	/	/	1.1	/	/
